This is a sample that favours compounds with a hit; in the whole collection about 2.5% have one here.
AI-2 QS modul – Vibrio harveyi AI-2 quorum sensing modulation | Vibrio harveyi JMH597 AI-2 luminescence/OD600 ratio, 9 h; hits give low values; strain lacks LuxN and CqsS sensors; 0 = neutral-control median | activity change, % at 7.5 µM | AID 2094 | 0.4% of 300,000 active; in the data active = activity change below about -75%, passing the limit was not always enough; inconclusive = no clear call, values can overlap the other calls;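 also: luminescence divided by OD600 gain over 9 h not by final OD600 alone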
V-ATPase pHluor – regulators of yeast V-ATPase proton transport; S. cerevisiae, pHLuorin cytosolic pH fluorescence; response, % at 10 µM; 0.37% of 350,000 active; in the data active = response mostly above about 7.3%, no sharp cut-off; inactive = mostly below about 5.4%; also: actives read high
ATG4B inh – blocks human ATG4B protease cleavage of LC3 substrate. 0.51% of 340,000 active. ATG4B cleavage of LC3-PLA2, NBD-HPC fluorescence, 1 h. inhibition, % at 8.33 µM. Q9Y4P1; in the data active = inhibition above about 40%
Target sequence (Q9Y4P1 whole entry, looked up): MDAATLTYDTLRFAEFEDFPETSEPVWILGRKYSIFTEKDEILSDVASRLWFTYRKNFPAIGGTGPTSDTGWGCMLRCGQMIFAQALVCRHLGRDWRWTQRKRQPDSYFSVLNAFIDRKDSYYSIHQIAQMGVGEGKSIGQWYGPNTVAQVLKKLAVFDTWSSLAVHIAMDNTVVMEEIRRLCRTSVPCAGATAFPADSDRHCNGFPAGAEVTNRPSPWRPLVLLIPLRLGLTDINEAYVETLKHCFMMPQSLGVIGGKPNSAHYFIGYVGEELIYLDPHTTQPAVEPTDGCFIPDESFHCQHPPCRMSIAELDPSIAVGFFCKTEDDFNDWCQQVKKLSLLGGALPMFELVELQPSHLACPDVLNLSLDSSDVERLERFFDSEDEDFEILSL
Efflux pump mplx – inhibitors of Candida antifungal efflux pumps expressed in yeast; S. cerevisiae Candida pump triplex, Nile Red efflux; inhibition, % at 10 µM; 0.44% of 330,000 active; AID 485275;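 active = plate passing quality check with inhibition over a set limit, or well fluorescence over plate mean plus 4 SD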;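 also: Nile Red retained in pooled yeast measured as flow cytometry median fluorescence; 0% = buffer negative control and 100% = Enniatin B positive control; higher means more Nile Red kept so more efflux inhibition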
SUMO Mot1 rescue – SUMOylation pathway inhibition by Mot1-301 growth rescue; 1% of 320,000 active; growth rescue, % at 18.8 µM; AID 2716; S. cerevisiae Mot1-301 growth rescue, ATP luminescence, 38.5C; percent above DMSO median, 100 means doubled;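 active = every valid replicate shows activation above 250% relative to neutral control wells; inactive = the rest, any valid replicate at or below 250%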;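 also: OY570 slx delta 5 strain wells were the positive control but not used for scaling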
ATG4B conf – ATG4B (human) inhibition, single-dose confirmed. 92% of 320 active. AID 504757. ATG4B protease fluorescent substrate cleavage assay. shares compounds with ATG4B inh. inhibition, % at 8.33 µM; in the data active = inhibition above about 39%
PLA2 counter – inhibits human PLA2, flagging false ATG4B inhibitors. shares compounds with ATG4B inh. purified PLA2, NBD-C6-HPC fluorescence, 45 min. inhibition, % at 8.33 µM. 66% of 1,600 active; in the data active = inhibition above about 50%
Target sequence (P04054 whole entry, looked up): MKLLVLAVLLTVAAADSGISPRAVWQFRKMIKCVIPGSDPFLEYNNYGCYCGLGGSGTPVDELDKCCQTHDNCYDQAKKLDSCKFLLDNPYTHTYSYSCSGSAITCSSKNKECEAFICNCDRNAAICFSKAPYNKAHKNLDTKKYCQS
The depositor's hits bear a star; ? = inconclusive; . = no result given.

SMILES	AI-2 QS modul	V-ATPase pHluor	ATG4B inh	Efflux pump mplx	SUMO Mot1 rescue	PLA2 counter	others
Cc1nnc(SCC(=O)N2c3ccccc3CC2C)s1 (configuration not stated)	23	-4	-5	0	436	.
O=C(OC1CCc2ccccc2C1=O)c1ccccc1O (configuration not stated)	.	4	77*	0	0	79*
O=C(O)c1cc(Br)ccc1NN=C1CCCCC1	9	1	50*	0	-11	40	ATG4B conf=62*
O=C(OCc1ccc(Br)cc1)c1ccncc1	-2	-1	0	0	2	.
O=C(/C=C/c1ccco1)NCC1COc2ccccc2O1 (configuration not stated)	-29	0	5	0	12	.
O=c1oc(-c2ccccc2)nc2sc3c(c12)CCC3	10	-1	56*	0	141	19	ATG4B conf=72*
COc1cc(OC)c(N2CC(C(=O)NCCC3=CCCCC3)CC2=O)cc1Cl (configuration not stated)	.	-1	-5	0	14	.
O=C(CN1C(=O)/C(=C\C=C\c2ccccc2)SC1=S)Nc1ccc(F)cc1	53	8	-2	0	184	.
Cc1ccccc1CNC(=O)c1ccc(CSCc2ccccc2)cc1	15	3	49*	0	-4	68*
CC(=O)OCC[C@H](NS(=O)(=O)OCC(Cl)(Cl)Cl)c1ccccc1	6	4	-7	0	7	.
CC(=O)c1cccc(NC(=O)Nc2ccc3c(c2)OCO3)c1	3	0	-2	0	-11	.
CCCCn1c2ccccc2c2cc(CC(N)=O)ccc21	9	-7	62*	0	366	74*
Cc1cc(C)nc(N/N=C/c2ccccc2Cl)n1	15	12	-4	0	4	.
Cc1cccc(-n2c(SCc3ccc(C#N)cc3)nnc2-c2c[nH]c3ccccc23)c1	33	0	51*	0	-3	59*
COc1ccccc1Nc1cc2cc(Br)ccc2c(=O)[nH]1	20	0	66*	0	-2	5
CCOc1ccc(C(=O)Nc2cc(NC(=O)c3ccc(OCC)c(Cl)c3)cc(C(=O)O)c2)cc1Cl	-16	0	48*	.	.	60*
CC(C)OC(=O)[C@H]1[C@H](c2ccc(Cl)cc2)[C@@](C#N)(C(N)=O)[C@@H]2C=CC(C(N)=O)=CN21	16	6	64*	.	.	74*
Nc1nonc1C(=O)NCCN=Cc1cc(Cc2ccccc2)cc(Br)c1O	-149*	-4	86*	0	31	72*
Cc1ccnc(NC(=S)NC(=O)c2cccs2)c1	19	0	2	0	0	.
O=C(CCNS(=O)(=O)c1ccc(Cl)cc1)N1CCN(c2ncccn2)CC1	.	-5	-5	.	.	.
CC(C)(C)c1ccc(OC(=O)c2ccccc2)cc1	-14	1	68*	0	5	64*
O=C(O)c1ccccc1C(=O)N(Cc1ccccc1)Cc1ccccc1	12	0	2	0	9	.
COc1ccccc1N(CCC#N)C(=S)Nc1ccc(S(=O)(=O)N2CCOCC2)cc1	.	1	0	0	0	.
CC(C(=O)Nc1ccncc1)(c1ccccc1)c1ccccc1	24	0	4	0	-1	.
CC(Sc1ncnc2sc(-c3ccccc3)cc12)C(N)=O (configuration not stated)	42	-4	48*	0	-29	62*
SMILES	AI-2 QS modul	V-ATPase pHluor	ATG4B inh	Efflux pump mplx	SUMO Mot1 rescue	PLA2 counter	others
O=C(/C=C1\NC2(CCCC2)Cc2ccccc21)C(=O)N/N=C/c1ccccc1O	-4	6	44*	0	39	47
COc1cccc(S(=O)(=O)NCc2ccc(C(=O)N3CCN(C)CC3)cc2)c1	14	-8	3	.	.	.
N#Cc1nc(-c2cccs2)oc1NCc1ccccc1Cl	-29	0	15	0	-25	.
O=C1N[C@@H](c2ccccc2)COC(=O)[C@@H](Cc2ccc(F)cc2)C/C=C\C[C@@H]1CC(=O)N(CCO)Cc1ccccc1	.	-3	50*	0	17	54*
Cc1cccc(NC(=O)CSc2nnc(-c3cc(C)n(-c4ccccc4)c3C)o2)c1C	14	-6	41*	0	-30	56*
O=C(CCCN1C(=O)c2cccc3cccc(c23)C1=O)Nc1ccon1	9	-1	-3	0	3	.
Fc1ccc(CNc2nc(-c3ccco3)cc(C(F)(F)F)n2)cc1	18	-1	41*	0	-32	52*
Cc1ccc(NC(=O)c2ccc(Cl)c(S(=O)(=O)N3CCCC3)c2)nc1	24	-2	-8	0	6	.
Cc1cccc(Cn2c(-c3ccc[nH]c3=O)nc3ccccc32)c1	30	-2	-12	0	2	.
O=C1[C@H](Cc2ccccc2)NCC=CC[C@H](c2ccc(Cl)cc2)N1Cc1ccc(Cl)cc1	.	-4	45*	.	.	81*
O=C(NC(=S)NCCC1=CCCCC1)c1ccc(Br)o1	44	-2	40*	0	391	36	ATG4B conf=62*
Cc1cc2ccccc2n1CCNC(=O)c1ccccc1	8	0	0	0	-7	.
S=C(Nc1ccc2nsnc2c1)NC1CCCCC1	4	11	5	0	1	.
Cc1ccccc1CSc1nnc(NC(=O)C2COc3ccccc3O2)s1 (configuration not stated)	10	-1	49*	0	0	61*
CN1CCN(S(=O)(=O)c2ccc(Oc3ccc(F)cc3Br)nc2)CC1	19	1	-9	0	9	.
COc1ccc(C(=O)NNC(=O)CN2CCN(c3nc(-c4ccccc4)cs3)CC2)cc1	9	4	-7	0	-8	.
O=C(CN1CCN(c2ccccc2O)CC1)Nc1cc(S(=O)(=O)N2CCCC2)ccc1Cl	.	-2	-25	0	35	.
Cc1nn(-c2ccccc2)c(N)c1N=Nc1ccccc1	?	-2	73*	0	76	81*
CCN(CC)c1nc(N)c2c(N)nc3c(c2c1C#N)CC(c1ccccc1)O3 (configuration not stated)	0	-1	12	0	5	.
N#Cc1c(NC(=O)C2CC(c3ccccc3Cl)=NO2)sc2c1CCC2 (configuration not stated)	12	7	51*	0	0	35	ATG4B conf=63*
Cc1ccc(N(CC(=O)NCc2ccc(F)cc2)C(=O)c2snc(C(N)=O)c2N)cc1C	11	4	60*	0	34	57*
COCCNC(=O)c1ccc2c(c1)ncn2-c1cccc(C)c1	24	-5	-2	0	-14	.

High-throughput results (PubChem BioAssay)
